Results from PubChem BioAssay (NCI).
Compounds without any hit were thinned out: in the full panel of roughly 83,000, 20% have a hit.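 The endpoint reported here, percent growth, reads 100 for growth as untreated, 0 for no net growth and -100 for all cells dead.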 Unmarked numbers belong to inactive results. Active and inactive are the calls of the source. The calls were made as follows: active = growth percent below 10; inactive = the rest.

What follows are compounds tested on HL-60(TB) leukemia (assay: NCI-60 one-dose screen, 48 h (100 = growth as untreated, 0 = no growth, -100 = all killed)). Conditions: 10 µM unless noted.

Row | Structure (SMILES) | growth
1 | C=C(C)[C@@H]1CC[C@]2(C(=O)N3CCN(C)CC3)CC[C@]3(C)[C@H](CC[C@@H]4[C@@]5(C)CC[C@H](OC(=O)c6ccccc6C(=O)O)C(C)(C)[C@@H]5CC[C@]43C)[C@@H]12 | 106%
2 | COc1ccc(-c2csc(C3=C(O)CN(CCCN4CCCC4=O)C3=N)n2)cc1OC | 114%
3 | FCOC(C(F)(F)F)C(F)(F)F | 96.1%
4 | O=C(O)C(Cc1ccccc1)C(=O)O | 107%
5 | COC(=O)c1nc(=S)[nH]c(C(=O)OC)c1C(=O)c1ccccc1 | 116%
6 | O=C(Cn1cc(CN2C(=O)c3ccccc3S2(=O)=O)nn1)Nc1ccc([N+](=O)[O-])cc1Cl | 94.6%
7 | CC12CCC(CC1)C(C)(C)O2 | 103%
8 | CNc1nc(C)c(-c2nc(Nc3cccc(S(N)(=O)=O)c3)ncc2F)s1 | -47.9% (active)
9 | N=C1CCC(=N)c2c1c(O)c1ccccc1c2O | 129%
10 | CNC(=O)c1ccccc1Oc1nc(Nc2cc(OC)c(OC)c(OC)c2)ncc1Br | 53.2%
11 | CC(Br)c1nc2ccccc2cc1C(N)=O (stereo not given) | 104%
12 | CC1NC(=S)NC(=O)/C1=C/c1cc(=O)oc2c1ccc1ccccc12 (stereo not given) | 102%
13 | COc1ccccc1S(=O)(=O)Nc1ccc2c3c(cc(-c4cnn(C5CC5)c4)nc13)C(=O)N2C | -10% (active)
14 | COc1cc(C=C2C(=O)N(C)C(=O)N(C)C2=O)cc(CN2CCCCC2)c1O | 96.3%
15 | Clc1cccc(C2Cc3cnccc3-c3[nH]c4ccncc4c32)c1 (stereo not given) | 25.3%
16 | CCCCCCC12CCC(=O)N1CCc1cncn12 (stereo not given) | 85.4%
17 | S=C1SCN(Cc2cccs2)CN1Cc1cccs1 | 91%
18 | O=C(c1nc2ccccc2[nH]1)C1C(c2ccc(F)cc2)C2CC3CCCCC3N2[C@@]12C(=O)Nc1ccc(Cl)cc12 (stereo not given in full) | 33.2%
19 | CCOC(=O)CSCCC#N | 118%
20 | COc1ccc2c(c1)Nc1ccccc1S2 | 102%

Row | Structure (SMILES) | growth
21 | O=C(CSc1nc2sc3c(c2c(=O)n1-c1ccccc1)CCCCC3)N/N=C/c1cccc([N+](=O)[O-])c1 | 103%
22 | Cc1c(C(N)=O)sc2nc(SCC(=O)Nc3ccc(Cl)cc3)n(-c3ccccc3)c(=O)c12 | 171%
23 | COc1cc2c(c(OC)c1OC)CCC(c1cccc(C(=O)Nc3ccccc3Br)c1)O2 (stereo not given) | 79.3%
24 | OCCNc1nc(Nc2ccc(C3=NN(c4cc(Cl)cc(Cl)c4)C(c4ccc(C(F)(F)F)cc4)C3)cc2)nc(N2CCOCC2)n1 (stereo not given) | 101%
25 | O=c1onc(-c2ccccc2)c2ccccc12 | 86.8%
26 | N#Cc1ccc(NC(=O)c2sc3nc4c(cc3c2N)C(=O)CCC4)cc1 | 81%
27 | CN1CCCCC1CCN1c2ccccc2Sc2ccc(Cl)cc21 (stereo not given) | 42.1%
28 | Nc1c(C(=O)Nc2cccc3ccccc23)sc2nc3c(cc12)CCCCC3 | -25.9% (active)
29 | COC(=O)Nc1nc2ccc(C(=O)c3cccc(I)c3)cc2[nH]1 | -41.7% (active)
30 | CN(C)c1ccc(-c2ccc(-c3ccc(C(=N)N)cn3)o2)cc1 | -67.3% (active)
31 | O=C(CCCCCCN1CC(=O)N2[C@H](c3ccc(Cl)cc3)c3[nH]c4ccccc4c3C[C@@H]2C1=O)NO | 1.54% (active)
32 | Cc1ccc(C2=NN(c3ccc(S(=O)(=O)NC(=O)NCc4ccccc4)cc3)C(c3ccc(N(C)C)cc3)C2)c(C)c1 (stereo not given) | -1.6% (active)
33 | Cn1cc(-c2csc(-c3cn(C)c4ncccc34)n2)c2cc(Br)cnc21 | 83.1%
34 | COc1cc(C(=O)/C=C/c2cccnc2Nc2ccccc2)cc(OC)c1OC | -31.2% (active)
35 | COc1ccc(OCC(=O)Nc2ccc(-c3nc4ccccc4s3)cc2C)cc1 | 48.2%
36 | COc1ccc(/C=C2\N=C3Sc4cc(Cl)ccc4C(=O)N3C2=O)cc1 | 92.4%
37 | OCCN1CCN(CC/C=C2/c3ccccc3Sc3ccc(C(F)(F)F)cc32)CC1 | 73.1%
38 | CCC1=C[C@H]2CN(CCc3c([nH]c4ccccc34)[C@@](C(=O)OC)(c3cc4c(cc3OC)N(C)[C@H]3[C@@](O)(C(=O)OC)[C@H](OC(C)=O)[C@]5(CC)[C@@H]6C[C@@H]6CN6CC[C@]43[C@@H]65)C2)C1 | -33.4% (active)
39 | O=C(O)CCNC1CCCCC1 | 97.5%
40 | O=S(=O)(NCCCNc1nccc(-c2c(-c3cccc(O)c3)nc3occn23)n1)c1ccc(Cl)cc1 | 56.1%
